Measurements as given in PubChem BioAssay AID1851 (National Center for Advancing Translational Sciences (NCATS), 2009).
Among all 16,000 compounds or so, about 4,000 (25%) were called active. Not shown: some 26% with an inconclusive outcome. Calls come from the whole dose curve; as a rule, active = well fitted curve in the direction sought with a large enough effect; inconclusive = small, poorly fitted or top-dose-only effect, or effect the other way; inactive = no such curve, though single readings can be large or run the other way. A selection follows.

target: Cytochrome P450 2C9 (Homo sapiens) (UniProt P11712); test: Cytochrome panel assay with activity outcomes; details: recombinant CYP, pro-luciferin dealkylation, luminescence, p450-cyp2c9; series mostly up to 57.1 µM
Sequence (P11712 whole entry, looked up): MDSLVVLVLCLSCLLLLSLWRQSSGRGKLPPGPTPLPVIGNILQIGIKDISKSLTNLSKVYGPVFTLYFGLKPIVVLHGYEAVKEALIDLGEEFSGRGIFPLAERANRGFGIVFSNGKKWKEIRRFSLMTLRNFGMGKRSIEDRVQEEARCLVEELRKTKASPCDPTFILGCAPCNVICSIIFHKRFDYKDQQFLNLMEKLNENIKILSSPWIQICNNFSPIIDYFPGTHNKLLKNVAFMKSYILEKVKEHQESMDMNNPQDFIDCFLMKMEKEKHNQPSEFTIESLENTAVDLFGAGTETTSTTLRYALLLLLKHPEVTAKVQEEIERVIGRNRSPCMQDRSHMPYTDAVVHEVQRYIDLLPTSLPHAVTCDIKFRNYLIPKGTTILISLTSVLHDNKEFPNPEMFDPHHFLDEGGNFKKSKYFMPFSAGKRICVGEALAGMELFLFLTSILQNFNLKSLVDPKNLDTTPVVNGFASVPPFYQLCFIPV
% is set by controls: 0 for no effect and ±100 for the full control effect.

Structure (SMILES) | AC50 | activity, negative = inhibition
CC(C)CC(=O)N1CCN(Cc2cccc(F)c2)CC1 | 0.0251 µM (active) | –
O=C(Nc1ccccc1)N1CCSc2cc(Cl)ccc21 | 2.24 µM (active) | –
COc1cccc(-c2nc(NCc3cnc(C)cn3)c3ccccc3n2)c1 | – | 0.563% [at 2.29 µM] (inactive)
C/C(CCN1CCc2nc(-c3ccccc3)c(-c3ccccc3)cc2C1)=N\O[C@@H](C)c1cn([C@@H]2COC[C@@H]2O)nn1 | – | -10.5% [at 11.4 µM] (inactive)
C/C(=N\OC(=O)c1ccccc1)c1cc(-c2ccc(Cl)cc2)no1 | inactive | –
Fc1cccc(NC(=S)NCCCN2CCOCC2)c1 | inactive | –
COc1ncc2nc(C)c(=O)n(-c3ccccc3)c2n1 | inactive | –
Cc1[nH]n(C(C)(C)C)c(=O)c1Sc1ccc(Cl)cc1 | 12.6 µM (active) | –
Cc1cc(N2CCN(C)CC2)nc2ccc(NC(=O)CCC(=O)NCc3ccco3)cc12 | inactive | –
CNc1cc(CSC)nc(SCc2ccc(Cl)c(Cl)c2)n1 | 8.91 µM (active) | –
O=C(N/N=C1/C[C@@H](O)[C@@H](O)[C@@H]2[C@@H]3C(=O)N(Cc4ccccc4)C(=O)[C@H]3CC[C@@H]12)OCc1ccccc1 | – | 9.14% [at 11.4 µM] (inactive)
Nc1ccn([C@H]2O[C@@H](COP(=O)(O)O)[C@@H](O)[C@H]2O)c(=O)n1 | – | -6.67% [at 11.4 µM] (inactive)
C[N+]1(C)CCC[C@@H](OC(=O)C(O)(c2ccccc2)c2ccccc2)C1 | inactive | –
Cc1noc(C)c1C(=O)N1CCC2(CC1)CCN(C(c1ccccc1)c1ccccc1)CC2 | inactive | –
Cc1cnc(CNc2ccnc(-c3ccccc3Cl)n2)cn1 | – | 7.84% [at 2.29 µM] (inactive)
COc1ccc(NC(=O)c2cc3n(n2)C(C(F)(F)F)CC(c2ccc4c(c2)OCO4)N3)cc1OC (stereo unspecified) | inactive | –

Structure (SMILES) | AC50 | activity, negative = inhibition
N#Cc1cccc(NC(=O)N2CCCC3(CCN(C(=O)c4csnn4)CC3)C2)c1 | inactive | –
CCOc1ccc(NCc2nnc(SCc3ccccc3Cl)n2-c2ccccc2)cc1 | 7.94 µM (active) | –
CCCN(CCC)CCCNC(=O)c1cc2cc3ccc(OC)cc3nc2o1 | inactive | –
CN(C)CC[C@@H](c1ccccc1)c1ccccn1 | inactive | –
CC(C)(C)OC(=O)N1CCCC1C(=O)NCCc1ccccc1 (stereo unspecified) | inactive | –
O=C(Nc1cccc(F)c1)N1CCCC2(CCN(C(=O)c3ccncc3)CC2)C1 | 0.0794 µM (active) | –
CCCc1cc2c(n1Cc1ccc(OC)cc1)C(C)C1CN(C(=O)c3ccccc3)C(C)(C(=O)OC)C21 (stereo unspecified) | 12.6 µM (active) | –
CCCCC(=O)NCCc1c(Cc2ccccc2)[nH]c2ccccc12 | inactive | –
COc1ccc(OC)c2[nH]c(=O)c(CCNC(=O)c3ccc(S(=O)(=O)N4CCCC4)cc3)cc12 | 11.2 µM (active) | –
O=[N+]([O-])c1ccc(/C=N/n2c(COc3ccccc3)n[nH]c2=S)cc1 | 2.82 µM (active) | –
Cc1ccccc1NC(=O)OCc1cn(-c2ccc(Cl)cc2)nn1 | inactive | –
N#C/C(=C\c1ccc(O)c(O)c1)C(=O)OCCc1cccs1 | 15.8 µM (active) | –
O=C1C[C@H]2C(=O)[C@@H]1[C@@H](C(=O)O)[C@H]2C(=O)O | – | 19.5% [at 11.4 µM] (inactive)
O=C(CSc1nc2ccccc2c(=O)n1Cc1ccccc1)NCc1ccco1 | inactive | –
COCCNC(=O)c1onc(CSc2cccc(Cl)c2)c1C(=O)O | 3.98 µM (active) | –
